The record followed here is ChEMBL document CHEMBL3433997, “St. Jude Leishmania screening dataset” (2016).

Usually inhibition stands for the relative decrease from the control value, in per cent.

Assay type in all cases: functional
In assay [1] the target is Solute carrier family 2, facilitated glucose transporter member 1 (Homo sapiens) (UniProt P11166). In words: ST_JUDE_LEISH: Cytotoxicity at 2uM final concentration against transgenic Leishmania Mexicana promastigotes LmGLUT1 that are glucose transport deficient and complemented with the human glucose transporter GLUT1. Activity is measured by DNA content using SYBR green in vitro.
Sequence of Solute carrier family 2, facilitated glucose transporter member 1 (Homo sapiens) (P11166 whole entry): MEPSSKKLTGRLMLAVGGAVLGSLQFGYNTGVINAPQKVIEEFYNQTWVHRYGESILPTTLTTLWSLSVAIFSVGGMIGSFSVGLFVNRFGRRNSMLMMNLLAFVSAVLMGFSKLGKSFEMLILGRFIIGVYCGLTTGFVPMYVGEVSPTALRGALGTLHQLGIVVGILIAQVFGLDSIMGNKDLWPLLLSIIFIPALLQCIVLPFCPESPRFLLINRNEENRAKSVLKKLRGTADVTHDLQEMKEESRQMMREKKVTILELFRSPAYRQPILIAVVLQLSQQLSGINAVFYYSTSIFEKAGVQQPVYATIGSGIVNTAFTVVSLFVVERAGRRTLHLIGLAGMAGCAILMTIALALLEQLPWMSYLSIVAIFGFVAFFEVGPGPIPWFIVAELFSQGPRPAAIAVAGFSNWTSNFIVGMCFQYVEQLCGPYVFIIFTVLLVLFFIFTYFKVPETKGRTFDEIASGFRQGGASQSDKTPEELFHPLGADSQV

Assay [2] addresses Hexose transporter 1 (Plasmodium falciparum) (UniProt O97467). In words: ST_JUDE_LEISH: Cytotoxicity at 2uM final concentration against transgenic Leishmania Mexicana promastigotes LmPfHT that are glucose transport deficient and complemented with the Plasmodium falciparum hexose transporter. Activity is measured by DNA content using SYBR green in vitro.
Assay [3] deals with Glucose transporter (Leishmania mexicana) (UniProt O61059). In words: ST_JUDE_LEISH: Cytotoxicity at 2uM final concentration against transgenic Leishmania Mexicana promastigotes LmGT2 that are glucose transport deficient and complemented with the L. Mexicana glucose transporter 2. Activity is measured by DNA content using SYBR green in vitro.

For the compound `Cc1cccc2nc(-c3cccc(-c4cccc(CN5CCC(CO)CC5)c4)c3)[nH]c12`, the inhibition in assay [1] was determined as 9.53%; in assay [2], 8.91%; in assay [3] it was 8.87%.

`CC1CN(Cc2ccccc2)CCN1c1ccc(NC(=O)c2ccc(F)cc2)cc1` (stereo not drawn): the inhibition in assay [1] is -1.05%; in assay [2], -1.7%; in assay [3] it was -3.4%.

As for `COc1cc(CCNc2nc(NCc3ccccc3-c3ccccc3)nc(N3CCC(N)CC3)n2)ccc1O`, the inhibition in assay [1] worked out at 4.17%; in assay [2], 0.92%; in assay [3], 2.4%.

In the case of `COc1ccc(-c2cncc3ccc(C(=O)NCCCn4ccnc4)nc23)cc1`, the figures for the inhibition in assay [1], in assay [2] and in assay [3] were 7.45%, 8.66% and 7.3%, respectively.

Turning to `Cc1cc2nc(-c3ccc(SCC(=O)Nc4ccc5c(c4)OCCO5)nc3)[nH]c2cc1C`, the inhibition is 0.8% in assay [1], -0.74% in assay [2] and -4.17% in assay [3].

As to `COc1cccc(OC)c1C(=O)Nc1cccc(-c2nn3ccccc3c2-c2ccnc(Nc3cccc(F)c3)n2)c1`, the inhibition in assay [1] came to 6.78%; in assay [2] it was 9.03%; in assay [3], 4.91%.

For the compound `O=C(Cc1cccc(OCCCN(Cc2cccc(C(F)(F)F)c2Cl)CC(c2ccccc2)c2ccccc2)c1)NCc1ccco1`, the results for the inhibition in assay [1], in assay [2] and in assay [3] were -1.28%, 2.42% and -2.47%, respectively.

As to `Cc1cc(NC2CCCC2)nc(Nc2ccccc2C)n1`, the inhibition is 12.6% in assay [1], 7.5% in assay [2] and 4.09% in assay [3].

For the compound `CCC(C)NS(=O)(=O)c1ccc2nc(Nc3ccc(C)cc3)n(C3CCCCC3C)c2c1` (stereo not drawn), the inhibition in assay [1] worked out at 4.96%; in assay [2] it was 3.92%; in assay [3], 2.03%.

With `CCCc1cc(OCCCOc2ccccc2)ccc1OCCCON1C(=N)N=C(N)NC1(C)C`, the inhibition stood at 20.6% in assay [1], 26.8% in assay [2] and 14% in assay [3].

Take `N#Cc1ccc(N/C(=N\c2ccc(-c3ccccc3)cc2)NCc2cccnc2)c(O)c1`: the values for the inhibition in assay [1], in assay [2] and in assay [3] were 6.14%, 1.66% and 5.44%, respectively.

Take `Oc1ccccc1CN1CCC2(CCCN(Cc3ccccc3F)C2)C1` (stereo not drawn): the figures for the inhibition in assay [1], in assay [2] and in assay [3] were 2.03%, -1.06% and 1.57%, respectively.

For `COc1cccc(CC(=O)N2CCC(n3c(C)nc4ccc(F)cc43)CC2)c1`, the inhibition in assay [1] is 2.08%; in assay [2] it was 4.64%; in assay [3] it was 2.33%.

Turning to `CCOc1cc2c(cc1S(=O)(=O)c1ccc(COc3ccc(C(F)(F)F)cc3)cc1)CCN(C)CC2`, the inhibition in assay [1] amounted to 1.72%; in assay [2], 3.79%; in assay [3], 1.18%.

Regarding `COc1ccc2c(=NN=Cc3ccccc3Cl)cc(C)[nH]c2c1`, the inhibition in assay [1] was 0.91%; in assay [2] it was 0.95%; in assay [3], 0.2%.

Take `C#CCNC(=O)c1ccc(-c2ccnc(Nc3cccc(CCCN4CCOCC4)c3)n2)s1`: the inhibition in assay [1] turned out to be 37.4%; in assay [2], 37.9%; in assay [3] it was 27.2%.
